The source of these data is ChEMBL document CHEMBL2218924, “A broad activity screen in support of a chemogenomic map for kinase signalling research and drug discovery” (Biochem J, 2013).

Experiment [1] concerns the target Tyrosine-protein kinase SYK (Homo sapiens) (UniProt P43405). The conditions noted are these: at 10 µM.
In experiment [2] the target is T1, Mitogen-activated protein kinase kinase kinase 7 (Homo sapiens) (UniProt O43318).
T1 sequence (whole entry): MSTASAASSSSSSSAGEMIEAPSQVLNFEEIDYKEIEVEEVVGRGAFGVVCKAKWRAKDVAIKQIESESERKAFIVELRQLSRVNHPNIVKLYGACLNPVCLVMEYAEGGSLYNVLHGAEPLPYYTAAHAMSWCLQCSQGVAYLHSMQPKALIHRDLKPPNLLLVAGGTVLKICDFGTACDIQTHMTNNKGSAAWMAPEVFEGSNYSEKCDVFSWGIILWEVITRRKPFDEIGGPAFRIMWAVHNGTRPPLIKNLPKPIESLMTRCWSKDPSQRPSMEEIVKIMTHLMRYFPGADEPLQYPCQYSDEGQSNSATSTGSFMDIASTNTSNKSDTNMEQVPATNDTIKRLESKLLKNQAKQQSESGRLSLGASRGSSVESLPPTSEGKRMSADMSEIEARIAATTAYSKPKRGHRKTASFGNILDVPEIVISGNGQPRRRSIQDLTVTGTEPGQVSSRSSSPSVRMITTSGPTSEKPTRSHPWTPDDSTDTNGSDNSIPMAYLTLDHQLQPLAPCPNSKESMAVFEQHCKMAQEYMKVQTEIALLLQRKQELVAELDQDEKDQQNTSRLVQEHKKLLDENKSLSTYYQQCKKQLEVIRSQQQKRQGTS
Conditions: at 1 µM.

Experiment [3] addresses T1, Mitogen-activated protein kinase kinase kinase 7 (Homo sapiens). The conditions noted are these: at 10 µM.
In experiment [4] the target is T2, Serine/threonine-protein kinase TAO1 (Homo sapiens) (UniProt Q7L7X3).
T2 sequence (whole entry): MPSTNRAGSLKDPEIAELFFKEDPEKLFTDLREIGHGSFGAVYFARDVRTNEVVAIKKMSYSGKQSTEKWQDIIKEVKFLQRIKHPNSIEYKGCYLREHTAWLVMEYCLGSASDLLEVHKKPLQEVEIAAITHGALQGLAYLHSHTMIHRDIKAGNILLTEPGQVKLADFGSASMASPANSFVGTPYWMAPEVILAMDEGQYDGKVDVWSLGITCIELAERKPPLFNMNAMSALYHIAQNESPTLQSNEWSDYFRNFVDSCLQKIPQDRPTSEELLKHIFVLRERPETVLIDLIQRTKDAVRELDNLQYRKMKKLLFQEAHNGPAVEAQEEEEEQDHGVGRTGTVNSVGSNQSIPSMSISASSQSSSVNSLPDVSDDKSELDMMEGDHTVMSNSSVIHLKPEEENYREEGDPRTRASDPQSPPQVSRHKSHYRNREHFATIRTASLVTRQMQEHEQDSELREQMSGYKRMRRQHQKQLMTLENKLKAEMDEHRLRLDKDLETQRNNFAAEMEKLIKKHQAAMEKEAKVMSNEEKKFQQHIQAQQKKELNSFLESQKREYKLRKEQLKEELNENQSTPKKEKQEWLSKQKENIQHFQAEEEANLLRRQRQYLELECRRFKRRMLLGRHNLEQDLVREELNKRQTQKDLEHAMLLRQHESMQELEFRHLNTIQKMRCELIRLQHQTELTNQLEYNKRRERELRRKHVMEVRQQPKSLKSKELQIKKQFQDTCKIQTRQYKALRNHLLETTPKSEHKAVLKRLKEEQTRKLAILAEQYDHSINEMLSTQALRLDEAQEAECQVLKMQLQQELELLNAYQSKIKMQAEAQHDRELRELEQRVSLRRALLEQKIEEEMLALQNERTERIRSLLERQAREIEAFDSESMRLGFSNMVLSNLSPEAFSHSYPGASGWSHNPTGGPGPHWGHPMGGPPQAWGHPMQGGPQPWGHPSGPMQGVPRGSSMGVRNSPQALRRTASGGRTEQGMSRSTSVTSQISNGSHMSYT
The conditions noted are these: at 1 µM.

The target in experiment [5] is T2, Serine/threonine-protein kinase TAO1 (Homo sapiens). The conditions noted are these: at 10 µM.
Experiment [6] deals with T3, Serine/threonine-protein kinase TAO2 (Homo sapiens) (UniProt Q9UL54).
T3 sequence (whole entry): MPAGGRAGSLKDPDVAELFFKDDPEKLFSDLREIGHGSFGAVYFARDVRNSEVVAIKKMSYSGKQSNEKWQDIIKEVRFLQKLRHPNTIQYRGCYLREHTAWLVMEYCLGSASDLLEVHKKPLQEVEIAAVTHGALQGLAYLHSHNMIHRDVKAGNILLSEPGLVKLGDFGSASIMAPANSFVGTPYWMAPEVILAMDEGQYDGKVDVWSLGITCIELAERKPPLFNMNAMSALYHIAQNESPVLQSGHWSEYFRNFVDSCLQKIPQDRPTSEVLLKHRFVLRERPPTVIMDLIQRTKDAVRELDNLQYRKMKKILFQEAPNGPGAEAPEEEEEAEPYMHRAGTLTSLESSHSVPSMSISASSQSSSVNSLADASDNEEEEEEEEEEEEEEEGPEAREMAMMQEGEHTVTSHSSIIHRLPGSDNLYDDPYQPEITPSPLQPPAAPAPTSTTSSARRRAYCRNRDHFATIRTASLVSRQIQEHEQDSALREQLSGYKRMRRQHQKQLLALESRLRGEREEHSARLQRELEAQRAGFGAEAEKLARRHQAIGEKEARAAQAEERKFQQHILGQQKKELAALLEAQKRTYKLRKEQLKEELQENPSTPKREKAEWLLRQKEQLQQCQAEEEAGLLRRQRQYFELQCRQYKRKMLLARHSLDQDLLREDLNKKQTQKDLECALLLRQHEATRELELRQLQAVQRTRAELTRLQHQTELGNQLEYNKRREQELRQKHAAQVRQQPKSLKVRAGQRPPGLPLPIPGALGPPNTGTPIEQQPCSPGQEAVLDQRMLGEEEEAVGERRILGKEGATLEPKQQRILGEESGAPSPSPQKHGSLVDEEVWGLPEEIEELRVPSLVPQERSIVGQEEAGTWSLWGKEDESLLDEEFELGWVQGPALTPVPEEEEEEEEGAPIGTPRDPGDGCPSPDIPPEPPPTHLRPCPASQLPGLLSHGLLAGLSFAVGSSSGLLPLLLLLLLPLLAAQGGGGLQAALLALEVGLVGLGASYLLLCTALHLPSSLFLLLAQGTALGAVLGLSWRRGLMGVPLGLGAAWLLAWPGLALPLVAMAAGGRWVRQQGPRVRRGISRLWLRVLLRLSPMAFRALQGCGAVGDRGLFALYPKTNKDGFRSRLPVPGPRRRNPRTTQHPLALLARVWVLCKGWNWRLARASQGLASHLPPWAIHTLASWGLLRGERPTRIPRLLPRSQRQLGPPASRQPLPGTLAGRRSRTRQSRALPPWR
The conditions noted are these: at 1 µM.

In experiment [7] the target is T3, Serine/threonine-protein kinase TAO2 (Homo sapiens). The conditions noted are these: at 10 µM.
Experiment [8] deals with T4, Serine/threonine-protein kinase TAO3 (Homo sapiens) (UniProt Q9H2K8).
T4 sequence (whole entry): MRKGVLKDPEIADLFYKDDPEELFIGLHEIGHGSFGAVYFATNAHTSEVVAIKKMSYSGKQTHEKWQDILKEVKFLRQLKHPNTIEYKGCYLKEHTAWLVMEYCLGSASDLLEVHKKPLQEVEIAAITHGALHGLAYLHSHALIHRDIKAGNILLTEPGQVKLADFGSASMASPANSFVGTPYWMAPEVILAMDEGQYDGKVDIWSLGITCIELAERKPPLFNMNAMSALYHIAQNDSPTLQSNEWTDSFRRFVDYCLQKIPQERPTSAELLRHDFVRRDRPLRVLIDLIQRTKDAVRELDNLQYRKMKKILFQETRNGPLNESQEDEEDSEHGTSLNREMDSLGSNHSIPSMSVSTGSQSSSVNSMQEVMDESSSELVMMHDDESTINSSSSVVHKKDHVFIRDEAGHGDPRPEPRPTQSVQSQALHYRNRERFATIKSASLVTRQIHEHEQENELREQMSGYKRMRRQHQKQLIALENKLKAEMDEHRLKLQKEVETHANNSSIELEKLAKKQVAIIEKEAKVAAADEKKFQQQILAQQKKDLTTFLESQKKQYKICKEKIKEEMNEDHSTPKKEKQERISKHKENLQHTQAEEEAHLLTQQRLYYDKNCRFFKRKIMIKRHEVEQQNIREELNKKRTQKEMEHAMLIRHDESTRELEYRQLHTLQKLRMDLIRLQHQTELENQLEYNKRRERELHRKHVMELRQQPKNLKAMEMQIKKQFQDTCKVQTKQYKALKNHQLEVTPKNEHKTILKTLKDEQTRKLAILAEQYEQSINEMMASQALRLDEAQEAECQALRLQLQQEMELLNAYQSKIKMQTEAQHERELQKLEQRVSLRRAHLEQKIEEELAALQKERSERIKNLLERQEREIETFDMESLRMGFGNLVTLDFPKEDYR
Conditions: at 1 µM.

In experiment [9] the target is T4, Serine/threonine-protein kinase TAO3 (Homo sapiens). The conditions noted are these: at 10 µM.
Experiment [10] addresses T5, Serine/threonine-protein kinase TBK1 (Homo sapiens) (UniProt Q9UHD2).
T5 sequence (whole entry): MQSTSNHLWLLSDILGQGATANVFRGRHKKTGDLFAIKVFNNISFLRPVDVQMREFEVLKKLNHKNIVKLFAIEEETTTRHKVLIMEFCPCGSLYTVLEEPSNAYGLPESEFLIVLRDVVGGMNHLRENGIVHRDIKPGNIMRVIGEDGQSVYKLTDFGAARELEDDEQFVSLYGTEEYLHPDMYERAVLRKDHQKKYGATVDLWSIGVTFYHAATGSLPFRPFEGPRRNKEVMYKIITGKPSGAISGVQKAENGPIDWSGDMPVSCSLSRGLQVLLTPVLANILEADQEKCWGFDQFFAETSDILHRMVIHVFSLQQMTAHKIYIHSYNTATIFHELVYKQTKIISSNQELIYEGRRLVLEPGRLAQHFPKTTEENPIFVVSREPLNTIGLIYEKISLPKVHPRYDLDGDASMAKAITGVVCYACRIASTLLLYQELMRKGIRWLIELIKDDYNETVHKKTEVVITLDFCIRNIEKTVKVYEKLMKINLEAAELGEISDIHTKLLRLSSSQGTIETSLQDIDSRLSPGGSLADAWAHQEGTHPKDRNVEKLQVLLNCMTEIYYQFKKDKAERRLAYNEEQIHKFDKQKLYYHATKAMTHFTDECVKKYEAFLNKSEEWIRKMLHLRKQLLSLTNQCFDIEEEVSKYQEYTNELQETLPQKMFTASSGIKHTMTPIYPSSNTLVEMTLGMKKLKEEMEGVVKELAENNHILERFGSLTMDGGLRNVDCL
The conditions noted are these: at 1 µM.

As for `CC(C)(C)n1nc(Cc2cccc3ccccc23)c2c(N)ncnc21`, the residual activity in experiment [1] came to 71%; in experiment [2] it was 86%; in experiment [3] it was 78%; in experiment [4], 87%; in [5], 50%; in [6] it was 90%. Moreover, the residual activity in experiment [7] is 42%; in [8] it was 92%; in experiment [9], 41%; in experiment [10] it was 78%.
